Measurements taken from PubChem BioAssay AID1159580 (chemical genetic matrix, 2015).
In all, about 5,500 compounds went through this assay and about 2,000 (36%) were called active. Not shown: some 18% with an inconclusive outcome. Cut-off read from the data, not from the text of the source: active = normalized growth mostly below about 0.91 (no sharp cut-off); inconclusive = no clear call, values can overlap the other calls; inactive = mostly above about 0.92. The list shows a part of the results.

Test: chemical genetic growth profiling, strain panel (AID 1159580);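 note: tested at 20 µM; growth read once vehicle control cultures reached saturation at 30 °C; 1 = growth at the plate median or of vehicle wells; lower values mean less growth of the strain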
Settings: S. cerevisiae deletion strains, growth OD
[1] = locus YAL013W, strain DEP1, hits give low values
[2] = locus YAL040C, strain CLN3, hits give low values
[3] = locus YCL061C, strain MRC1 (second series), hits give low values
[4] = locus YDR150W, strain NUM1, hits give low values
[5] = locus YDR363W, strain ESC2, hits give low values
[6] = locus YER002W, strain NOP16, hits give low values
[7] = locus YGR229C, strain SMI1, hits give low values
[8] = locus YMR307W, strain GAS1, hits give low values
[9] = locus YNL175C, strain NOP13, hits give low values
[10] = locus YNL197C, strain WHI3, hits give low values
[11] = locus YNL224C, strain SQS1, hits give low values
[12] = locus YOR083W, strain WHI5 (second series), hits give low values
[13] = locus YPL241C, strain CIN2, hits give low values
[14] = locus YHR030C, strain SLT2, hits give low values
[15] = locus YHR079C, strain IRE1, hits give low values
[16] = locus YJL095W, strain BCK1, hits give low values
[17] = locus YJR066W, strain TOR1, hits give low values
[18] = locus YLR113W, strain HOG1, hits give low values
[19] = locus YNL183C, strain NPR1, hits give low values
[20] = locus YOR231W, strain MKK1, hits give low values
[21] = locus YPL256C, strain CLN2, hits give low values
[22] = locus YGR078C, strain PAC10, hits give low values
[23] = locus YJR075W, strain HOC1, hits give low values
[24] = locus YMR263W, strain SAP30, hits give low values
[25] = locus YPL055C, strain LGE1, hits give low values
[26] = locus YDL101C, strain DUN1, hits give low values

Measured: normalized growth

[Li+]
inactive: [1] 1.01 | [2] 0.996 | [3] 1.01 | [4] 1.02 | [5] 1.01 | [6] 1 | [7] 1.02 | [8] 0.994 | [9] 1 | [10] 1.02 | [11] 1 | [12] 1.01 | [13] 1.01

c1ccc(-c2ccc(C(c3ccccc3)n3ccnc3)cc2)cc1 (centres undefined)
active: locus YAL021C, strain ccr4, hits give low values 0.0644 | locus YAL026C, strain drs2, hits give low values 0.0618 | locus YAL030W, strain snc1, hits give low values 0.0587 | locus YBL061C, strain skt5, hits give low values 0.0709 | locus YBR009C, strain hhf1, hits give low values 0.0624 | locus YBR023C, strain chs3, hits give low values 0.0697 | locus YBR171W, strain sec66, hits give low values 0.0929 | locus YBR231C, strain swc5, hits give low values 0.0689 | locus YBR279W, strain paf1, hits give low values 0.0719 | locus YCL011C, strain gbp2, hits give low values 0.0606 | locus YCL016C, strain dcc1, hits give low values 0.0733 | locus YCL069W, strain vba3, hits give low values 0.066 | locus YCR088W, strain abp1, hits give low values 0.0692 | locus YDL005C, strain med2, hits give low values 0.0767 | locus YDL040C, strain nat1, hits give low values 0.0668 | locus YDR001C, strain nth1, hits give low values 0.067 | locus YDR069C, strain doa4, hits give low values 0.0703 | locus YDR137W, strain rgp1, hits give low values 0.127 | locus YDR159W, strain sac3, hits give low values 0.0937 | locus YDR195W, strain ref2 0.13 | locus YDR297W, strain sur2, hits give low values 0.0659 | locus YDR334W, strain swr1, hits give low values 0.0716 | locus YDR335W, strain msn5, hits give low values 0.0638 | locus YDR392W, strain spt3, hits give low values 0.0713 | locus YEL003W, strain gim4, hits give low values 0.0535 | locus YEL037C, strain rad23, hits give low values 0.0622 | locus YEL061C, strain CIN8 (second series), hits give low values 0.0652 | locus YER015W, strain faa2, hits give low values 0.0699 | locus YER016W, strain bim1, hits give low values 0.0698 | locus YER111C, strain swi4, hits give low values 0.0902 | locus YER155C, strain BEM2 (second series), hits give low values 0.0914 | locus YFR010W, strain ubp6, hits give low values 0.0846 | locus YGL167C, strain pmr1, hits give low values 0.124 | locus YGL173C, strain kem1, hits give low values 0.0886 | locus YGL227W, strain vid30, hits give low values 0.077 | locus YGL240W, strain doc1, hits give low values 0.108 | locus YGL253W, strain hxk2, hits give low values 0.0596 | locus YHR013C, strain ard1, hits give low values 0.105 | locus YHR027C, strain rpn1, hits give low values 0.0776 | [14] 0.105 | [15] 0.13 | locus YHR142W, strain chs7, hits give low values 0.0799 | locus YJL092W, strain hpr5, hits give low values 0.0642 | locus YJL095W, strain BCK1 (second series), hits give low values 0.0592 | [16] 0.127 | locus YJL115W, strain asf1, hits give low values 0.087 | locus YJL129C, strain trk1, hits give low values 0.102 | locus YJL154C, strain vps35, hits give low values 0.0754 | locus YJL164C, strain tpk1, hits give low values 0.0615 | locus YJL166W, strain qcr8, hits give low values 0.0657 | locus YJL187C, strain SWE1, hits give low values 0.0683 | [17] 0.0151 | locus YKL160W, strain elf1, hits give low values 0.0739 | locus YKR026C, strain gcn3, hits give low values 0.0725 | locus YKR091W, strain srl3, hits give low values 0.066 | locus YLL001W, strain dnm1, hits give low values 0.0668 | locus YLL026W, hits give low values 0.0595 | locus YLL041C, strain sdh2, hits give low values 0.0629 | locus YLR027C, strain aat2, hits give low values 0.0596 | [18] 0.164 | locus YLR221C, strain rsa3, hits give low values 0.0622 | locus YLR258W, strain gsy2, hits give low values 0.0654 | locus YLR262C, strain YPT6 (second series), hits give low values 0.0894 | locus YLR320W, strain mms22, hits give low values 0.0767 | locus YLR342W, strain FKS1, hits give low values 0.0755 | locus YLR357W, strain rsc2, hits give low values 0.128 | locus YLR370C, strain arc18, hits give low values 0.0619 | locus YLR384C, strain iki3, hits give low values 0.0674 | locus YML120C, strain ndi1, hits give low values 0.0564 | locus YMR058W, strain fet3, hits give low values 0.068 | locus YMR125W, strain sto1, hits give low values 0.082 | locus YMR129W, hits give low values 0.0621 | locus YMR205C, strain PFK2, hits give low values 0.0925 | locus YMR231W, strain pep5, hits give low values 0.179 | locus YNL071W, strain lat1, hits give low values 0.0616 | [19] 0.0338 | locus YNL209W, strain ssb2, hits give low values 0.0868 | locus YNL248C, strain rpa49, hits give low values 0.0877 | locus YNL322C, strain KRE1 (second series), hits give low values 0.08 | locus YNR049C, strain mso1, hits give low values 0.0653 | locus YOR001W, strain rrp6, hits give low values 0.075 | locus YOR070C, strain gyp1, hits give low values 0.0635 | locus YOR080W, strain dia2, hits give low values 0.0729 | locus YOR083W, strain WHI5, hits give low values 0.0687 | locus YOR106W, strain vam3, hits give low values 0.0685 | [20] 0.141 | locus YOR265W, strain rbl2, hits give low values 0.0651 | locus YOR270C, strain vph1, hits give low values 0.0985 | locus YOR290C, strain snf2, hits give low values 0.0719 | locus YPL051W, strain arl3, hits give low values 0.0743 | locus YPL078C, strain atp4, hits give low values 0.07 | locus YPL106C, strain sse1, hits give low values 0.116 | locus YPL240C, strain hsp82, hits give low values 0.0631 | [21] 0.153

c1ccc2c(c1)OCC(C1=NCCN1)O2 (centres undefined)
inactive: [1] 1.02 | [2] 1 | [3] 1 | [5] 1.03 | [6] 0.987 | [22] 1.01 | [7] 1.02 | [23] 1 | [24] 1.02 | [8] 0.996 | [9] 1.02 | [10] 1.01 | [11] 1.01 | [12] 0.996 | [25] 1.01

O=C(NCc1ccco1)c1csc(C2COc3ccccc3O2)n1 (centres undefined)
active: locus YDR052C, strain DBF4, hits give low values 0.909 | locus YDR054C, strain cdc34, hits give low values 0.875 | locus YFR019W, strain FAB1, hits give low values 0.711 | locus YGR092W, strain DBF2, hits give low values 0.154 | [14] 0.623 | locus YJR066W, strain TOR1 (second series), hits give low values 0.343 | [18] 0.811 | locus YNL307C, strain MCK1 (second series), hits give low values 0.585 | locus YOL136C, strain PFK27, hits give low values 0.66 | locus YOR061W, strain CKA2, hits give low values 0.586 | [21] 0.754
inactive: locus YAR019C, strain CDC15, hits give low values 0.916 | locus YBL105C, strain PKC1, hits give low values 0.917 | locus YBR135W, strain CKS1, hits give low values 0.918 | locus YBR136W, strain MEC1, hits give low values 0.925 | locus YBR160W, strain CDC28, hits give low values 0.914 | locus YDL017W, strain CDC7, hits give low values 0.925 | locus YDL028C, strain MPS1, hits give low values 0.919 | [26] 0.964 | locus YDL108W, strain KIN28, hits give low values 0.937 | locus YDL132W, strain cdc53, hits give low values 0.897 | locus YDL214C, strain PRR2, hits give low values 0.854 | locus YDR226W, strain ADK1, hits give low values 0.923 | locus YDR477W, strain SNF1, hits give low values 0.773 | locus YER123W, strain YCK3, hits give low values 0.663 | locus YER133W, strain GLC7, hits give low values 0.902 | locus YFL009W, strain cdc4, hits give low values 0.913 | locus YFL029C, strain CAK1, hits give low values 0.915 | locus YFR003C, strain YPI1, hits give low values 0.931 | locus YFR028C, strain CDC14, hits give low values 0.936 | locus YGR040W, strain KSS1, hits give low values 0.868 | locus YGR052W, strain FMP48, hits give low values 0.802 | [15] 0.712 | locus YHR082C, strain KSP1, hits give low values 0.896 | locus YHR205W, strain SCH9, hits give low values 0.894 | locus YIL147C, strain SLN1, hits give low values 0.922 | [16] 0.689 | locus YJL128C, strain PBS2, hits give low values 0.98 | locus YJL157C, strain FAR1, hits give low values 0.797 | locus YJR016C, strain ILV3, hits give low values 0.904 | [17] 0.745 | locus YKL048C, strain ELM1, hits give low values 0.906 | locus YKL067W, strain YNK1, hits give low values 0.841 | locus YKL101W, strain HSL1, hits give low values 0.873 | locus YKL193C, strain SDS22, hits give low values 0.932 | locus YKL203C, strain TOR2, hits give low values 0.851 | locus YLR133W, strain CKI1, hits give low values 0.845 | locus YLR403W, strain SFP1, hits give low values 0.839 | locus YML070W, strain DAK1, hits give low values 0.689 | locus YMR001C, strain CDC5, hits give low values 0.919 | locus YMR205C, strain PFK2 (second series), hits give low values 0.893 | locus YMR277W, strain FCP1, hits give low values 0.915 | locus YNL006W, strain LST8, hits give low values 0.926 | locus YNL020C, strain ARK1, hits give low values 0.843 | locus YNL161W, strain CBK1, hits give low values 0.921 | [19] 0.737 | locus YNL207W, strain RIO2, hits give low values 0.915 | locus YNL222W, strain SSU72, hits give low values 0.917 | locus YOL078W, strain AVO1, hits give low values 0.928 | locus YOR119C, strain RIO1, hits give low values 0.894 | [20] 0.746 | locus YOR329C, strain SCD5, hits give low values 0.909 | locus YPL031C, strain PHO85, hits give low values 0.85 | locus YPL153C, strain RAD53, hits give low values 0.773 | locus YPL204W, strain HRR25, hits give low values 0.796 | locus YPL209C, strain IPL1, hits give low values 0.923 | locus YPR025C, strain CCL1, hits give low values 0.916 | locus YPR106W, strain ISR1, hits give low values 0.956 | locus YPR111W, strain DBF20, hits give low values 0.947 | strain NNK1, hits give low values 0.944 | strain TSCII, hits give low values 0.92

C/C(=N/NC1=NCCN1)c1ccc(F)cc1
inactive: [1] 1.01 | locus YBR229C, strain ROT2, hits give low values 0.993 | locus YCL061C, strain MRC1, hits give low values 0.997 | [26] 0.979 | [4] 0.907 | locus YEL061C, strain CIN8, hits give low values 1.01 | [22] 0.995 | [14] 1.01 | locus YHR087W, strain rtc3, hits give low values 0.987 | locus YJR043C, strain POL32, hits give low values 1 | [23] 0.992 | locus YKL190W, strain CNB1, hits give low values 1.01 | locus YLR039C, strain RIC1, hits give low values 1.04 | locus YLR058C, strain SHM2 (second series), hits give low values 1.01 | locus YLR085C, strain ARP6, hits give low values 0.996 | locus YLR262C, strain YPT6, hits give low values 0.997 | locus YML094W, strain GIM5, hits give low values 0.996 | locus YMR219W, strain ESC1, hits give low values 1 | [24] 0.998 | locus YNL153C, strain GIM3, hits give low values 0.987 | locus YNL298W, strain CLA4 (second series), hits give low values 1.02 | locus YNL322C, strain KRE1, hits give low values 1 | locus YNR030W, strain Alg12, hits give low values 1.01 | [25] 1.01 | [13] 1.03 | locus YPR135W, strain CTF4, hits give low values 1.02
